Values without a mark were called inactive. Inconclusive results are not listed. Where a call stands in place of a potency, no number is given. Calls of active or inactive are those of the source. Unless noted, calls follow the shape of the dose curve; as a rule, active = well fitted curve in the direction sought with a large enough effect; inconclusive = small, poorly fitted or top-dose-only effect, or another doubt; inactive = no such curve, though single readings can be large; an effect the other way counts as inactive or inconclusive.
How the values were obtained:
[1] = target: Cytochrome P450 1A2 (Homo sapiens) (UniProt P05177); assay: p450-cyp1a2 (AID 410; calls by dose curve; also: potency is read from the fitted curve at half-maximal effect)
Procedure, shortened: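 Luminescent readout of luciferin formed from Luciferin-ME by human CYP1A2; data normalized against complete inhibition by 57 uM furafylline. Enzyme 20nM, substrate 100uM at Km, 100mM KPO4 buffer, 60 min reaction at room temperature.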

[2] = target: Glucocorticoid receptor (Homo sapiens) (UniProt P04150); assay: GR-GFP Redistribution (AID 450;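 active = compounds whose dose series gives a full or clear partial fitted curve of increased nuclear translocation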; also: potency is read from the fitted curve at half-maximal effect)
[3] = target: Glucocorticoid receptor (Homo sapiens) (UniProt P04150); assay: GR-EFC Redistribution (AID 451; calls by dose curve; also: potency is read from the fitted curve at half-maximal effect); details: CHO-K1 GR-EFC translocation, beta-gal luminescence, 2 h
Procedure, shortened: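 CHO-K1 cells expressing nuclear EA and GR-ED fragments of b-gal; compounds titrated up to 46 uM final, 2 h at 37 C. GR nuclear translocation read as complemented b-gal luminescence after 1 h RT detection.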

[4] = target: 3',5'-cyclic-AMP phosphodiesterase 4B (Homo sapiens) (UniProt Q07343); assay: qHTS Assay for Inhibitors of PDE-IV (AID 607; active = well fitted activation curve with a large enough effect in the main read-out, with a control signal flat, not every such curve was filed as active)
Procedure, shortened: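 The readout is membrane depolarisation from a cAMP-sensing CNG channel, detected with a potential dye at ex 535/em 590. Cells were HEK293-derived (endogenous PDE-IV) at 1000 cells/well, titrated up to 22.9 uM final.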

[5] = target: Cytochrome P450 2C9 (Homo sapiens) (UniProt P11712); assay: qHTS Assay for Inhibitors and Substrates of Cytochrome P450 2C9 (AID 883); also: nearly all actives have a fitted effect of over 60% in size; also: potency is read from the fitted curve at half-maximal effect
Procedure, shortened: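 10nM CYP2C9 + 100uM Luciferin-H (=KM), 25mM KPO4; cpd 10 min 37C; NADPH regen, 60 min 37C; stop/detect with P450 Glo-Buffer 20 min; luminescence. Norm. to 57uM sulphaphenazole as full inhibition.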

[6] = target: Cytochrome P450 3A4 (Homo sapiens) (UniProt P08684); assay: qHTS Assay for Inhibitors and Substrates of Cytochrome P450 3A4 (AID 884); also: potency is read from the fitted curve at half-maximal effect; nearly all actives have a fitted effect of over 50% in size
Procedure, shortened: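 20 nM human CYP3A4 with 25 uM Luciferin-PPXE (at KM) in 200 mM KPO4, preincubated 10 min with compound; NADPH regeneration started a 60 min RT reaction. Luciferin detected by luminescence, normalized to 57 uM ketoconazole as full inhibition.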

[7] = target: Cytochrome P450 3A4 (Homo sapiens) (UniProt P08684); assay: qHTS Assay for Activators of Cytochrome P450 3A4 (AID 885); also: nearly all actives have a fitted effect of over 65% in size
Procedure, shortened: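 Steps: enzyme/substrate mix dispensed; compound added, 10 min RT; NADPH regeneration solution added, 60 min RT; luciferin detection buffer stops reaction; 20 min later luminescence measured.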

[8] = target: Cytochrome P450 2D6 (Homo sapiens) (UniProt P10635); assay: qHTS Assay for Inhibitors and Substrates of Cytochrome P450 2D6 (AID 891); also: nearly all actives have a fitted effect of over 60% in size; also: potency is read from the fitted curve at half-maximal effect
Procedure, shortened: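 Human CYP2D6 (5 nM) with 30 uM Luciferin-ME EGE (at Km) in 100 mM KPO4, compound preincubated 10 min, then NADPH regeneration system for 60 min at room temperature. Luciferin read by luminescence; normalized to 1.43 uM quinidine.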

[9] = target: Cytochrome P450 2C19 (Homo sapiens) (UniProt P33261); assay: qHTS Assay for Inhibitors and Substrates of Cytochrome P450 2C19 (AID 899); also: nearly all actives have a fitted effect of over 60% in size; also: potency is read from the fitted curve at half-maximal effect
Procedure, shortened: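 Luminescent read-out of luciferin formed from Luciferin-H EGE (10uM, equal to KM). Enzyme 5nM in 50mM KPO4; compound added, 10 min at 37C, then NADPH regenerating system for 60 min at 37C. Full inhibition defined by 57uM ketoconazole.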

[10] = target: DNA dC->dU-editing enzyme APOBEC-3G (Homo sapiens) (UniProt Q9HC16); assay: qHTS for inhibitors of Vif-A3G interactions: Validation (AID 588379)
Procedure, shortened: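 HeLa cells stably expressing Vif and A3G-eYFP, 700 cells/well, incubated overnight at 37 deg C, then exposed to compound overnight at 37 deg C. Inhibition of Vif-mediated degradation read as increased yellow fluorescence (Ex 488/Em 500-530) by laser-scanning cytometry.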

[11] = target: Mitogen-activated protein kinase 10 (Mus musculus) (UniProt Q61831); assay: JNK3 AlphaScreen Assay (AID 530; active = well fitted curve in either direction with a large enough effect, not every such curve was filed as active;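 also: kinase came from lysate of stimulated human HepG2 cells; signal reports phosphorylation of biotinylated GST-cJun 1-79 at Ser73 with 10 µM ATP; series mostly up to about 57 µM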)
Procedure, shortened: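 Pre-activated (IL-1β/TNFα) JNK3 in HepG2 lysates phosphorylates biotin-GST-cJun(1-79), 10 uM ATP; anti-phospho-cJun(Ser73) AlphaScreen read at room temperature, pH 7.6 Tris buffer. Compounds pre-incubated 15 min as titrations.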

Sequence of Cytochrome P450 2D6 (Homo sapiens) (P10635 whole entry, looked up): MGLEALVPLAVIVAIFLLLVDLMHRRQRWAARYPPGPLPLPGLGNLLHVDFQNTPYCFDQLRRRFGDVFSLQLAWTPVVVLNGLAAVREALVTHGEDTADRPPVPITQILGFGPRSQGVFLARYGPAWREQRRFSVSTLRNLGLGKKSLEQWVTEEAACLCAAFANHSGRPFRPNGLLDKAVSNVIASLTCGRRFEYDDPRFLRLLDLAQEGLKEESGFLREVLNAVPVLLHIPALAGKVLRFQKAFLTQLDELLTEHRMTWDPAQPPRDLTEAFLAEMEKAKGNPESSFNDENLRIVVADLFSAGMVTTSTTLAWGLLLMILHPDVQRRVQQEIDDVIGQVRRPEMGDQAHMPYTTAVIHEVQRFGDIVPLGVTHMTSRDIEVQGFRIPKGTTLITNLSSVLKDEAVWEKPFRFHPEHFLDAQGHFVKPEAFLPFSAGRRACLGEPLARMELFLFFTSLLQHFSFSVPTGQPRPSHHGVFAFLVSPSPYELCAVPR
Sequence of 3',5'-cyclic-AMP phosphodiesterase 4B (Homo sapiens) (Q07343 whole entry, looked up): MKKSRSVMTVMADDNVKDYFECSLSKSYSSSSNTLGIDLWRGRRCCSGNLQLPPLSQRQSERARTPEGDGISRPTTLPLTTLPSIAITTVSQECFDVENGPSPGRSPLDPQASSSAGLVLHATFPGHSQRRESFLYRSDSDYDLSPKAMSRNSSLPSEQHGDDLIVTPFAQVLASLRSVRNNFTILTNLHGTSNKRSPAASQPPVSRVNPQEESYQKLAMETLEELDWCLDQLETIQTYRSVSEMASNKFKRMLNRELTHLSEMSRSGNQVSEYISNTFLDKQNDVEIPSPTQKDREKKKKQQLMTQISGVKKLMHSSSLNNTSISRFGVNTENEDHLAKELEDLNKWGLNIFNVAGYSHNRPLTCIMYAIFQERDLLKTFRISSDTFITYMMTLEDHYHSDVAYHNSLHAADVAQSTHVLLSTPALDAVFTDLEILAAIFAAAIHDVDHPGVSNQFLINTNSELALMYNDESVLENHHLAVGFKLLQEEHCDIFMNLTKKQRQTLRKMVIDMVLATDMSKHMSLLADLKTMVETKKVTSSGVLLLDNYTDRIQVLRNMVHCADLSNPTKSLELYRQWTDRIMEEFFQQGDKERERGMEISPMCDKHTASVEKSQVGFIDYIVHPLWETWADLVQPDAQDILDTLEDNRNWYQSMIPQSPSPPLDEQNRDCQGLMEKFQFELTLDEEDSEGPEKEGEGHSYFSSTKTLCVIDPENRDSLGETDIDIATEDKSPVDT
Sequence of Glucocorticoid receptor (Homo sapiens) (P04150 whole entry, looked up, the tested form may be a part): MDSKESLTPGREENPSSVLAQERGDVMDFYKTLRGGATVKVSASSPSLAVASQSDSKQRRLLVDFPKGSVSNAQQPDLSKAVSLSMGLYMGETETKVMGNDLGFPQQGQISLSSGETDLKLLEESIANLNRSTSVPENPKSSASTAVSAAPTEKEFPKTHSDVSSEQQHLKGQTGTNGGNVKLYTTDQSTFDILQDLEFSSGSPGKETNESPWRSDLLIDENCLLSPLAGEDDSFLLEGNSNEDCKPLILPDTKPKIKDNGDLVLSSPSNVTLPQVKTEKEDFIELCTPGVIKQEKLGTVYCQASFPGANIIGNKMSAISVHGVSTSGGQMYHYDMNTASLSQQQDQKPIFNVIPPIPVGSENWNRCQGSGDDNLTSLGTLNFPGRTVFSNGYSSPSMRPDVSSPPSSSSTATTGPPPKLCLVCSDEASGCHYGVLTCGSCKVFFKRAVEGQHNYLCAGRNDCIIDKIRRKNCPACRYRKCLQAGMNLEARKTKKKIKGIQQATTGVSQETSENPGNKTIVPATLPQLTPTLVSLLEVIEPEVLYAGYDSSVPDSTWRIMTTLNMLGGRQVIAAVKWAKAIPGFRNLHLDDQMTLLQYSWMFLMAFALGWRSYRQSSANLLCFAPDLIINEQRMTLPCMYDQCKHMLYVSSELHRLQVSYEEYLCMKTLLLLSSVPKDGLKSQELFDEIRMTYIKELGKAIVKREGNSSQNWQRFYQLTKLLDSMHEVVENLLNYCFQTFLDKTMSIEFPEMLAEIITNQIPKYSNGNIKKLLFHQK
Sequence of Cytochrome P450 2C19 (Homo sapiens) (P33261 whole entry, looked up): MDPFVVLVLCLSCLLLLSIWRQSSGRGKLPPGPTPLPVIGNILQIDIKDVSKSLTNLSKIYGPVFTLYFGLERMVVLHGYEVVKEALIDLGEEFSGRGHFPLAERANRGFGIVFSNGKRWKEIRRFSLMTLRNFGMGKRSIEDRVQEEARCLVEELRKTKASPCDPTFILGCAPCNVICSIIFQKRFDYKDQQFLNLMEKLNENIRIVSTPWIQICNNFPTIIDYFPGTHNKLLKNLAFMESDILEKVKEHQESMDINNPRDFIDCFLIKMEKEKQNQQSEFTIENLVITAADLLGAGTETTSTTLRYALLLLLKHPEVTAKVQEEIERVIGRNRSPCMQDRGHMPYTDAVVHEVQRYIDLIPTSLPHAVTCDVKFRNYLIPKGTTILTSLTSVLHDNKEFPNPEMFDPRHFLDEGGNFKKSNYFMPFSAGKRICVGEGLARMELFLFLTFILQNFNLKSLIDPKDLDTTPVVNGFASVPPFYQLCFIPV
Sequence of Cytochrome P450 3A4 (Homo sapiens) (P08684 whole entry, looked up): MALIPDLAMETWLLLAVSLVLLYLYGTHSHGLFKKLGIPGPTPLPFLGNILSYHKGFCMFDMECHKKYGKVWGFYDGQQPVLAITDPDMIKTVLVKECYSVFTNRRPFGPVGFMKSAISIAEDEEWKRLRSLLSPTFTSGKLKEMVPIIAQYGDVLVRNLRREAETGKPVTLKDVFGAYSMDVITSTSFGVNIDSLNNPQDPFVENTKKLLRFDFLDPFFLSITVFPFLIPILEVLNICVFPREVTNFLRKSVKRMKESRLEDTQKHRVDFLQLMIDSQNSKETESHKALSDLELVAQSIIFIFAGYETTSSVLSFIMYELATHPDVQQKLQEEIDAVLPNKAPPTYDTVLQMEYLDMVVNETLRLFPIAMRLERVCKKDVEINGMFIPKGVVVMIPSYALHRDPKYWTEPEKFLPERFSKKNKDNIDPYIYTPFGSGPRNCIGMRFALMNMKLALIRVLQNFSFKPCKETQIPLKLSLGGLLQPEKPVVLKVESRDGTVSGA
Sequence of Cytochrome P450 2C9 (Homo sapiens) (P11712 whole entry, looked up): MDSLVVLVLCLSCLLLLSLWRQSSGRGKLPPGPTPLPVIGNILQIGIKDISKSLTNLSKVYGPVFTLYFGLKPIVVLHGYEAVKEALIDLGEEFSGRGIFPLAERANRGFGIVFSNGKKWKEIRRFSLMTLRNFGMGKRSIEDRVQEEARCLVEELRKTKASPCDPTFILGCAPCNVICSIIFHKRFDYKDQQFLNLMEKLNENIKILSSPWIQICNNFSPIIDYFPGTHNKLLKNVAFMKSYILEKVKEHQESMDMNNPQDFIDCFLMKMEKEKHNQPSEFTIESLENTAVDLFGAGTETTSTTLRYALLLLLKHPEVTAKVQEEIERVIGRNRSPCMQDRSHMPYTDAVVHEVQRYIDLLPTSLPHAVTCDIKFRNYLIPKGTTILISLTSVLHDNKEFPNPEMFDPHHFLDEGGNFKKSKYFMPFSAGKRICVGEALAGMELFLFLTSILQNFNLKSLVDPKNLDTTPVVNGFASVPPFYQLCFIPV
Sequence of Cytochrome P450 1A2 (Homo sapiens) (P05177 whole entry, looked up): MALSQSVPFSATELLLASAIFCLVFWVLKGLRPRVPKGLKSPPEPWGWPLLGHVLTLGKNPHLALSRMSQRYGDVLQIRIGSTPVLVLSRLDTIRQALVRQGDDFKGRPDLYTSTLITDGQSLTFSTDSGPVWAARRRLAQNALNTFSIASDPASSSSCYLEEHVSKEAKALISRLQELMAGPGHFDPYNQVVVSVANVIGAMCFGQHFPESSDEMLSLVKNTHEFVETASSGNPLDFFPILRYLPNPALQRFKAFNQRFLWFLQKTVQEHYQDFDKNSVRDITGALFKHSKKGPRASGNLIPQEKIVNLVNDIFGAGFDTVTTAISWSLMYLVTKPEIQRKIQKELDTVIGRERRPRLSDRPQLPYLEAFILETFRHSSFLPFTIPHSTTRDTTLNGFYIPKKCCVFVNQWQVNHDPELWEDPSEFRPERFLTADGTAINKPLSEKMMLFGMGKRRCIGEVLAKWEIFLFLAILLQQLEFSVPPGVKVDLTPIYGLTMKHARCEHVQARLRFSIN
Sequence of DNA dC->dU-editing enzyme APOBEC-3G (Homo sapiens) (Q9HC16 whole entry, looked up): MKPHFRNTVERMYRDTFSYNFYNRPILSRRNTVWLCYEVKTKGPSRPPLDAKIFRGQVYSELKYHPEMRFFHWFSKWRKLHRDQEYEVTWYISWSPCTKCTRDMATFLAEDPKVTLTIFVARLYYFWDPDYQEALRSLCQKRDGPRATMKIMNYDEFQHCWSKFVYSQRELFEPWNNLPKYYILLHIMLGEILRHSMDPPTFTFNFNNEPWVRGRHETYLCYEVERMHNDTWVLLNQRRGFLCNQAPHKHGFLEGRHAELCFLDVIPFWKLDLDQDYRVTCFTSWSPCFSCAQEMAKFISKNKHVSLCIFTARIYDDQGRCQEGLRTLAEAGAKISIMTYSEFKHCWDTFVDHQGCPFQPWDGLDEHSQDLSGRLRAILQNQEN

Structure (SMILES) | Potency [1] | Potency [2] [µM] | Potency [3] [µM] | Potency [4] | Potency [5] | Potency [6] | Potency [7] | Potency [8] | Potency [9] | outcome [10] | Potency [11]
COc1cc(-c2cc(=O)c3ccccc3o2)ccc1O | 0.0794 µM (active) | > 46 | > 46 | inactive | 6.31 µM (active) | 15.8 µM (active) | inactive | 31.6 µM (active) | 6.31 µM (active) | inactive | 
CC[C@@H]1[C@H]2CCCCN3[C@@H]2[C@@H](C[C@H]3[C@@H]2C[C@H](C)C(=O)O2)[C@@H]2[C@H]1OC(=O)[C@H]2C | 25.1 µM (active) | > 46 | > 46 | inactive | inactive |  |  |  | inactive |  | inactive
C/C(=C\CNc1ncnc2c1ncn2[C@@H]1O[C@@H](CO)[C@@H](O)[C@H]1O)CO | inactive | > 46 | > 46 | inactive | inactive |  |  | inactive | inactive |  | inactive
COc1ccc(-c2coc3ccc(O[C@@H]4O[C@@H](COC(C)=O)[C@@H](OC(C)=O)[C@@H](OC(C)=O)[C@H]4OC(C)=O)cc3c2=O)cc1 | inactive | > 46 | > 46 | inactive |  |  |  | inactive | inactive |  | inactive
COc1cc2oc(-c3ccccc3)cc(=O)c2cc1OC | 0.2 µM (active) | > 46 | > 46 | inactive | inactive | 15.8 µM (active) | inactive | inactive |  | inactive | 
CCCCCCCCCCCCCCCCOC[C@@H](COCC(F)(F)F)OP(=O)(O)OCO | inactive | > 46 | > 46 | inactive |  |  |  | inactive |  |  | inactive
O=c1cc(-c2ccccc2O)oc2c(O)c(O)ccc12 | 2.51 µM (active) | > 46 | > 46 | inactive |  |  | inactive | 15.8 µM (active) | 1.26 µM (active) | inactive | 
C=C1CC[C@H]2C(C)(C)[C@H](O)CC[C@]2(C)[C@@H]1COc1ccc2ccc(=O)oc2c1 | 31.6 µM (active) | > 46 | > 46 |  | 3.98 µM (active) |  |  | inactive | 6.31 µM (active) |  | inactive
CC(C)[C@@H](CC(=O)N[C@@H]1CCCC[C@H]1C(=O)N[C@H](CC(=O)N[C@@H](CCC(=O)O)CC(=O)O)Cc1ccccc1)NC(=O)C[C@H](Cc1c[nH]c2ccccc12)NC(=O)[C@@H]1CCCC[C@H]1N | inactive |  | > 46 | inactive |  |  |  | inactive | inactive |  | inactive
CC(C)C[C@@H](CC(=O)N[C@H](CC(=O)N[C@@H]1CCNC[C@H]1C(=O)N[C@H](CC(=O)N[C@@H](CCC(=O)O)CC(=O)O)Cc1ccccc1)C(C)C)NC(=O)[C@@H]1CNCC[C@H]1N | 31.6 µM (active) |  | > 46 | inactive |  |  |  | inactive | inactive |  | inactive
C=C(CO)[C@H]1Cc2c(ccc3c(=O)c4c(oc23)COc2cc(OC)c(OC)cc2-4)O1 | inactive | > 46 | > 46 |  | inactive |  |  | inactive | inactive |  | 
NCCC[C@@H](CC(=O)N[C@@H]1CCNC[C@H]1C(=O)N[C@H](CC(=O)N[C@@H](CCC(=O)O)CC(=O)O)Cc1c[nH]c2ccccc12)NC(=O)C[C@H](Cc1c[nH]c2ccccc12)NC(=O)[C@@H]1CCCC[C@H]1N | inactive |  | > 46 | inactive | inactive |  |  | inactive | inactive |  | inactive
CC(C)=CCC/C(C)=C/COc1c2ccoc2cc2oc(=O)ccc12 | 0.316 µM (active) | > 46 | > 46 |  | 0.0316 µM (active) |  |  | 0.0631 µM (active) | 0.01 µM (active) |  | 
CC(C)C[C@@H](CC(=O)N[C@@H](CCC(=O)O)CC(=O)O)NC(=O)[C@@H]1CCCC[C@H]1NC(=O)C[C@H](CCCN)NC(=O)C[C@H](Cc1ccccc1)NC(=O)[C@@H]1CCCC[C@H]1N | inactive |  | > 46 | inactive | inactive |  |  | inactive | inactive |  | inactive
CC(C)C[C@@H](CC(=O)N[C@@H](CCCN)CC(=O)N[C@@H]1CCCC[C@H]1C(=O)N[C@H](CC(=O)N[C@@H](CCC(=O)O)CC(=O)O)Cc1ccccc1)NC(=O)[C@@H]1CCCC[C@H]1N | inactive |  | > 46 | inactive |  |  |  | inactive |  |  | inactive
C[C@@H]1C[C@@]2(C)Oc3ccccc3[C@H]3OC[C@]1(COC(=O)Nc1ccccc1)[C@@H](C)[C@@H]32 | 15.8 µM (active) | > 46 | > 46 |  | 20 µM (active) |  |  | inactive | 10 µM (active) |  | 
CC(C)C[C@@H](CC(=O)N[C@@H](CCC(=O)O)CC(=O)O)NC(=O)[C@@H]1CCCC[C@H]1NC(=O)C[C@@H](NC(=O)C[C@H](Cc1c[nH]c2ccccc12)NC(=O)[C@@H]1CNCC[C@H]1N)C(C)C | inactive |  | > 46 | inactive | inactive |  |  | inactive | inactive |  | inactive
